High-throughput results as filed in PubChem.
Sampled rows, rich in hits. Any-hit rate of the full collection: about 1.7%.
IL1B cytotox: toxic to HUVEC cells under IL-1B stimulation | HUVEC cell count loss, Hoechst imaging, IL-1B stimulated | cell count reduction, % at 2 µM | 94,000 tested, 0.41% active;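 active = cell count reduction more than 3 SD above the screen-wide mean, cut at about 70% in these data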;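 note: normalized per plate to untreated control cells as the no-loss baseline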
E-sel TNF inh: TNF alpha driven E-selectin expression inhibition; 120,000 tested, 0.71% active; inhibition, % at 2 µM; HUVEC TNFa-induced E-selectin immunofluorescence, high content; AID 1246;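 active = inhibition above the batch mean plus 3 SD, and confirmed as a hit on visual image review, cut at about 43% in these data; inconclusive = passes the inhibition cutoff but fails visual image review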;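 note: 0% = TNF-stimulated DMSO wells and 100% = unstimulated control wells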
VCAM1 TNFa inh: reduces TNF alpha induced VCAM1 expression in HUVEC | HUVEC TNFa-induced VCAM-1 immunofluorescence, high-content imaging | inhibition, % at 2 µM | 95,000 tested, 0.48% active;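 active = inhibition above the batch mean plus 3 SD, with images confirmed as a hit by eye, cut at about 37% in these data; inconclusive = inhibition above that limit but hit not confirmed in images; inactive = inhibition not above that limit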;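 note: 0% = TNF-stimulated DMSO wells and 100% = unstimulated control wells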
HUVEC tox TNFa: toxic to HUVEC cells under TNF alpha stimulation. HUVEC TNFalpha-stimulated, Hoechst cell count, imaging. cell count reduction, % at 2 µM. 93,000 tested, 0.17% active. AID 848;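 active = cell count reduction exceeding the screen mean by over 5 SD, scaled to untreated wells per plate, cut at about 78% in these data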;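 note: cells counted after 24 h of TNF alpha exposure following the 1 h pretreatment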
NFkB transloc pot: enhances IL-1B driven NFkB nuclear translocation; AID 819; 94,000 tested, 0.3% active; activation, % at 2 µM; HUVEC IL-1B NFkB p65 nuclear translocation imaging;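 active = activation above 40%, about the mean plus 3 SD, also judged a hit on visual image review; inconclusive = activation above 40% but not a hit on visual review; inactive = activation not above 40% and no visual hit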;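 note: percent activation is computed from the nuclear over cytoplasmic p65 intensity ratio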
NFkB transloc inh: blocks IL-1B driven NFkB nuclear translocation in HUVEC cells. HUVEC IL-1B NFkB p65 nuclear translocation imaging. inhibition, % at 2 µM. 94,000 tested, 0.43% active. AID 796;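 active = inhibition above about 30% together with a positive call from visual inspection of the well image, limit read from the data; inconclusive = inhibition above a set limit but visual check negative; inactive = inhibition not above a set limit, visual check negative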;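 note: nuclear over cytoplasmic p65 intensity ratio measured by imaging; 0% = IL-1B stimulated DMSO wells and 100% = unstimulated DMSO wells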
* marks the source's active call; other numbers are inactive results; ? = inconclusive; nt = not tested or not shown.

SMILES	IL1B cytotox	E-sel TNF inh	VCAM1 TNFa inh	HUVEC tox TNFa	NFkB transloc pot	NFkB transloc inh
Cn1c(=O)oc2cc(S(=O)(=O)N3CCN(Cc4ccc5c(c4)OCO5)CC3)ccc21	87*	nt	1	-20	-11	11
C/C(CCc1ccccc1)=N\NC(=O)C(=O)Nc1cccc(Cl)c1	nt	6	nt	nt	nt	nt
COc1ccc(OC)c(CCNC(=O)CSc2ccsc2[N+](=O)[O-])c1	nt	77*	nt	nt	nt	nt
COc1ccc(NC(=O)Cc2c(Cl)cccc2Cl)cn1	nt	-14	nt	nt	nt	nt
CCN1CCc2c(sc(NC(=O)c3ccc(S(=O)(=O)N4CCOCC4)cc3)c2C(=O)OC)C1	-13	-37	2	-30	18	-18
Cc1ccc(C(C)n2cc(C(=O)NCCN3CCN(C)CC3)nn2)cc1 (stereo not drawn)	0	71*	7	4	4	-4
Cc1cc(Oc2ccc(C#N)cc2)nc(N2CCOCC2)n1	-16	24	27	-6	-37	37*
Cc1nnc(N(C)C(=O)c2ccncc2)s1	nt	21	nt	nt	nt	nt
CCCC(C(=O)NC1CCCC1)N(CCCN1CCOCC1)C(=O)c1snc(C(N)=O)c1N (stereo not drawn)	10	nt	78*	38	-8	8
Cc1ccc2nc(/C(C#N)=C\c3ccc([N+](=O)[O-])o3)[nH]c2c1	-36	0	23	-4	-37	38*
O=c1ccc(Oc2nc(N3CCOCC3)nc(N3CCOCC3)n2)nn1-c1ccccc1	-12	1	99*	90*	-13	13
CN(c1ccc(C(=O)NCCc2ccccc2)cc1)S(C)(=O)=O	-28	-12	-6	8	-23	23
C/C(=N\O)c1ccc2c3ccccc3n(C)c2c1	-1	nt	41*	29	21	-21
CCS(=O)(=O)c1ccc2oc(Nc3ccc(C(C)C)cc3)nc2c1	-16	64*	11	-28	4	-4
O=C(NCC(c1cccs1)N1CCOCC1)c1ccccc1NS(=O)(=O)c1cc([N+](=O)[O-])ccc1Cl (stereo not drawn)	nt	8	nt	nt	nt	nt
Cc1ccsc1-c1nc(CN2C[C@@H](C)O[C@@H](C)C2)c(C)o1	nt	5	nt	nt	nt	nt
O=C(c1ccc(-c2ccccc2)cc1)N1CCN(C(=O)c2ccco2)CC1	2	nt	11	-12	12	-12
Cc1ccc(CSc2nc3ccccc3cc2C=O)cc1	73*	-16	95*	56	-36	36*
CCC(=O)Nc1cc(C(C)(C)C)ccc1C(C)=O	nt	-2	nt	nt	nt	nt
CCCC(c1nnnn1CCOC)N1CCN(C(=O)c2ccco2)CC1 (stereo not drawn)	nt	nt	-16	6	nt	nt
CCOC(=O)Cn1nnnc1CN(CCc1ccccc1)Cc1cc2cc(CC)ccc2[nH]c1=O	-19	19	?	83*	4	-4
COc1ccc(NC(=O)C2CCCC2)cn1	nt	-13	nt	nt	nt	nt
Fc1ccc(C2CC(c3ccc(F)cc3)n3ncnc3N2)cc1 (stereo not drawn)	-3	36	5	-12	-16	16
COc1ccccc1C(=O)Nc1ccc2c(c1)OCCO2	-13	6	-3	0	6	-6
O=C(CN1CCN(c2ccccn2)CC1)Nc1ccccc1	-31	13	5	-31	41*	-40
SMILES	IL1B cytotox	E-sel TNF inh	VCAM1 TNFa inh	HUVEC tox TNFa	NFkB transloc pot	NFkB transloc inh
CSc1ccc(/C=N/NC(=O)CN2CCN(Cc3ccc(C)cc3)CC2)cc1	nt	88*	nt	nt	nt	nt
CC(C)c1c(O)cc(-c2ccncc2)n(-c2ccc(Cl)cc2)c1=O	nt	68*	nt	nt	nt	nt
O=C(Nc1ccc([N+](=O)[O-])cn1)c1ccc(Br)o1	nt	4	nt	nt	nt	nt
Clc1ccc(Nc2nc(-c3ccncc3)cs2)cc1	1	6	35	-12	24	-24
CC(NC(=O)c1ccco1)c1cccc2ccccc12 (stereo not drawn)	78*	-1	15	-2	-98	98*
Cc1ccc(-c2nn3c(C)nnc3s2)cc1NC(=O)CSc1ccc(Cl)cc1	-14	3	19	3	63*	-63
CN(C)C(=O)CCSc1nnc(-c2ccncc2)o1	nt	7	nt	nt	nt	nt
COc1ccc(/C=N/OCC(=O)N2CC3(C)CC2CC(C)(C)C3)cc1 (stereo not drawn)	-16	-18	5	-15	1	-1
COc1ccc(CS(=O)(=O)/C(Cl)=C(/Cl)C(=O)Nc2ccc(OC)nc2)cc1	nt	95*	42*	14	nt	nt
O=C(NC1(C(F)(F)F)NC(=O)N(c2ccc(F)c(Cl)c2)C1=O)c1ccncc1 (stereo not drawn)	88*	-6	10	nt	-96	-1
CCC1(C)Cc2c(sc3nnn(Cc4ccccc4Cl)c(=O)c23)CO1 (stereo not drawn)	-3	15	-14	nt	10	-10
COc1cc(NC(=O)c2cc3c(Cl)nc4ccccc4c3s2)cc(OC)c1OC	nt	-10	nt	nt	nt	nt
Cc1cc(C)n(-c2nc3ccccc3nc2Nc2ccc3[nH]c(=O)[nH]c3c2)n1	-100	-63	2	-14	7	-7
Cc1cc(C)n2nc(C(=O)OCC(=O)c3c[nH]c4ccccc34)nc2n1	nt	-3	nt	nt	nt	nt
O=C(NCc1cn2ccccc2n1)c1ccc(Br)o1	35	nt	2	0	-32	32*
O=C1C(=O)c2ccc(-c3ccccc3)cc2-c2ccccc21	21	-28	64*	22	14	-14
COc1ccc(/C(C)=N/OCC(=O)N2CC3(C)CC2CC(C)(C)C3)cc1 (stereo not drawn)	nt	94*	nt	nt	nt	nt
O=C1c2ccccc2NC(c2ccncc2)N1c1ccccn1 (stereo not drawn)	-6	13	-19	31	-62	62*
O=C(c1ccc([N+](=O)[O-])cc1)N(Cc1ccc(Cl)cc1Cl)N1C(=O)CCCC1=O	25	-15	-20	9	-16	16
COC(=O)c1sc(NC(=O)c2c(OC)cccc2OC)c(C#N)c1C	nt	19	nt	nt	nt	nt
Cc1ccc(-c2nnc(SCC(=O)NNC(=O)COc3cccc4ccccc34)n2C)cc1	nt	-4	nt	nt	nt	nt
CC(NC(=O)c1ccc(F)cc1)C(=O)NC1=NCCS1 (stereo not drawn)	nt	-1	nt	nt	nt	nt
O=C(Nc1ccccc1C(=O)N/N=C/c1ccco1)c1ccc(F)cc1	nt	94*	nt	nt	nt	nt
CCC(C)(C)NC(=O)CN(C(=O)c1snc(C(N)=O)c1N)c1ccc(OC)c(OC)c1	-3	76*	-10	-11	28	-28
CCOc1cccc(C(=O)Nc2cccc(-c3nc4ncccc4o3)c2C)c1	-8	-3	nt	nt	20	-20
C#CC(=O)N(c1ccc(OC)c(OC)c1)C(C(=O)NC1CCCC1)c1cccs1 (stereo not drawn)	8	51	22	1	-6	6
O=C(NCc1ccco1)c1ccc2c(=O)n(-c3ccccc3)c(=S)[nH]c2c1	-18	nt	-11	10	-6	6
